Among all 39,000 compounds or so, about 3,300 (8.5%) were called active. Shown is part of a subset that was picked to be rich in actives.
Each compound was assayed on HepG2 (assay: cytotoxicity call (relative viability < 0.9)). Settings: 10 µM.

Structure (SMILES)	cytotoxicity call
CC(C)=CCc1c2c(c3occ(-c4ccc(O)cc4)c(=O)c3c1O)C=CC(C)(C)O2	inactive
CC(C)Oc1ccccc1OCc1cnnn1CC(=O)NS(=O)(=O)c1ccccc1OC(F)(F)F	inactive
C[C@H]1CCCCO[C@H](CN(C)C(=O)Nc2cccc3ccccc23)[C@@H](C)CN([C@@H](C)CO)C(=O)c2cc(NC(=O)CCC(F)(F)F)ccc2O1	active
CC(C)N1C[C@@H](C)[C@H](CN(C)Cc2ccc(Oc3ccccc3)cc2)Oc2c(C(=O)Nc3ccncc3)cccc2C1=O	inactive
C[C@@H]1CN([C@@H](C)CO)C(=O)c2cc(NC(=O)Nc3ccc(F)cc3)ccc2O[C@@H]1CN(C)Cc1ccc(Oc2ccccc2)cc1	active
CCCCCOc1ccc(-c2cc(-c3ccc(C(=O)N[C@H]4C[C@@H](O)[C@@H](O)NC(=O)[C@H]5[C@@H](O)[C@@H](C)CN5C(=O)[C@H]([C@@H](O)CC(N)=O)NC(=O)[C@H]([C@@H](O)[C@@H](O)c5ccc(O)c(OS(=O)(=O)O)c5)NC(=O)[C@H]5C[C@@H](O)CN5C(=O)[C@H]([C@@H](C)O)NC4=O)cc3)no2)cc1	inactive
C[C@@H]1CN([C@H](C)CO)C(=O)Cc2cc(NC(=O)Cn3cnnn3)ccc2O[C@H]1CN(C)Cc1ccc(Oc2ccccc2)cc1	inactive
CCS(=O)(=O)N1C[C@]2(CN(C2)S(=O)(=O)c2cn(cn2)C)c2c(n(c3cc(ccc23)OC)C)[C@@H]1CO	inactive
C[C@H]1CN([C@@H](C)CO)C(=O)c2cc(C#CC3CCCCC3)cnc2O[C@H]1CN(C)C(=O)Cc1ccccn1	inactive
Cc1ccc(S(=O)(=O)Nc2ccc3c(c2)C(=O)N([C@H](C)CO)C[C@H](C)[C@H](CN(C)CC2CCCCC2)OCCCC[C@@H](C)O3)cc1	inactive
CN1CCC(Nc2nc(Nc3ccc(Oc4ccccc4)cc3)c3c(O)ncc(Br)c3n2)CC1	active
C[C@@H]1CCCCO[C@H](CN(C)CC2CC2)[C@@H](C)CN([C@H](C)CO)C(=O)c2cc(NC(=O)Cc3ccccc3)ccc2O1	inactive
C[C@H](CO)N1C[C@H](C)[C@@H](CN(C)C(=O)Nc2ccc(C(F)(F)F)cc2)Oc2ccc(NC(=O)Nc3cccc4ccccc34)cc2CC1=O	inactive
C[C@@H](O)CC1=C[C@H]([C@@H](C)O)OC1=O	inactive
CC1(C)C[C@@](CCN)(Cc2ccccc2)CCO1	inactive
COc1ccc2c3c([nH]c2c1)[C@@H](CO)N(C[C@]13CN(CCc2ccccc2)C1)C(=O)CN1CCOCC1	inactive
Cc1cc2cc(C)nn2c(N)n1	inactive
C[C@@H]1CN([C@H](C)CO)C(=O)c2cc(-c3cccc(C(=O)N(C)C)c3)cnc2O[C@H]1CN(C)S(=O)(=O)c1cccc(F)c1	inactive
COc1ccccc1OCCNCC(O)COc1cccc2[nH]c3ccccc3c12.O=P(O)(O)O (configuration not stated)	active
COc1cc2c(cc1O)CCN[C@]21CS[C@@H]2c3c(OC(C)=O)c(C)c4c(c3[C@H](COC1=O)N1[C@@H]2[C@H]2c3c(cc(C)c(OC)c3O)C[C@@H]([C@@H]1O)N2C)OCO4	active
O=C(N[C@@H](c1ccc(-c2ccccc2)cc1)c1cnccn1)C1CCN(CCOc2ccc(F)cc2)CC1	active
CC(C)NC(=O)N(C)C[C@@H]1OCCCC[C@H](C)Oc2ccc(NC(=O)Nc3ccc(C(F)(F)F)cc3)cc2C(=O)N([C@@H](C)CO)C[C@@H]1C	active
C[C@@H]1CN([C@@H](C)CO)C(=O)c2cc(NC(=O)C3CCCCC3)ccc2O[C@@H](C)CCCCO[C@H]1CN(C)C(=O)C1CCCCC1	inactive
C[C@H]1CN([C@@H](C)CO)C(=O)c2cccc(NC(=O)Nc3ccc4c(c3)OCO4)c2O[C@@H]1CN(C)Cc1ccc(C(F)(F)F)cc1	inactive
COC(=O)[C@@H]1N2C(=O)[C@@H](N3CC4=C[C@@H](C5CC5)n5c(=O)n(C)c(=O)n5[C@@H]4[C@@H]3[C@@H](O)Cc3ccccc3)[C@H]2SC1(C)C	inactive
CC(=O)N1CCC(C(=O)N2CCC(n3cc(C(C)(C)N)nn3)CC2)CC1	inactive
C[C@H](CO)N1C[C@H](C)[C@@H](CN(C)C(=O)Nc2cccc3ccccc23)OCc2cn(nn2)CCCC1=O	inactive

— the antibiotic and cytotoxicity screens of Wong et al. (2023)
